Records with an inconclusive call do not appear. A number with no mark means an inactive call. The source made the active and inactive calls. The call rests on the fitted dose curve; in most records, active means well fitted cell-killing curve with a large enough effect; inconclusive means small, poorly fitted or top-dose-only effect, or effect the other way; inactive means no such curve, though single readings can be large or run the other way.
Potency means the concentration at half of the fitted maximal effect.

This assay is described as follows: Viability qHTS for spleen associated tyrosine kinase inhibitor (SYKi) naive MV4-11 cells (AID 1963823). Further: nearly all actives have a fitted effect of over 40% in size. The conditions noted are these: MV4-11 AML viability, CellTiter-Glo luminescence, 72 h; series mostly up to 45 µM. From the text: Department of Medicine, Hematology/Oncology
University Hospital Frankfurt, Germany.
Trials have shown promising clinical activity of the selective SYK inhibitor entospletinib in patients with high expressing HOXA9/MEIS1 acute leukemias. As the development of resistance mechanisms is a common problem in the use of targeted drugs, we performed a chemical library screen to identify drug sensitivities in SYK inhibitor resistant AML cells. […] Glucocorticoids are potent immunosuppressants which work in part by inhibiting the transcription of cytokine genes.
Described herein is a viability screen to look for activity in the SYK inhibitor naive cell line against four NCATS compound libraries (MIPE 5.0, NPC, NPACT, and Kinase) totaling 11372 compounds. Active hits were reacquired for confirmation and further secondary assay testing.
SEQUENCE No. (e.g., 1, 2, 3, etc.); […] (e.g., Cells, Incubation, Reagent, etc.); VALUE; DESCRIPTION.
1; Media; 2uL; white, solid-bottom Corning assay plate.
2; Compounds; 23nL; Echo acoustic dispenser.
3; Cell; 5uL; 500 cells per well.
4: Incubation; 72hr; 37 C, 5% CO2, 95% humidity.
5; Reagent; 3uL; CellTiter-Glo reagent (Promega).
6; Incubation; 10min; room temperature.
7; Detection; Luminescence; ViewLux plate reader (PerkinElmer).
NOTES (numbers refer to Sequence numbers above
1. Quantitative high-throughput screening (qHTS) of small molecule compounds was conducted on naive SYKi MV4-11 cell line.
2. Twenty-three nanoliter of small molecule compounds were added to each assay plates using the Echo acoustic dispenser (Beckman Coulter).
3. Cells were seeded into the assay plates at a final density of 500 cells in 5uL of media per well using the Multi-drop Combi dispenser.
4. Plates were covered with stainless steel gasketed lids and incubated for 72 hours at standard cell culture conditions.
5. Viability was assessed by adding 3uL of CellTiter-Glo detection reagent (Promega).
6. Plates were covered with gasket lids and incubated for 10 minutes at room temperature.
7. Luminescence was measured on a ViewLux plate reader (PerkinElmer).
Background: In qHTS, concentration-response curves come from the screen itself.
Take `CC(C(O)c1ccccc1)N(C)CCOC(c1ccccc1)c1ccccc1` (stereo not given): the Potency is 9200 nM (active).
For `COc1cc2c(cc1OC)CN(CCc1ccc(-n3nnc(-c4cc(OC)c(OC)cc4NC(=O)c4cc(=O)c5ccccc5o4)n3)cc1)CC2`, the viability (% of control) was 79.1% [at 0.588 µM].
Take `COc1ccc(S(=O)(=O)Nc2nnc(CC(C)C)s2)cc1`: the Potency entry is “inactive”.
Turning to `COc1ccc(CCCN2CCC(COC(c3ccccc3)c3ccccc3)CC2)cc1`, the Potency is 10300 nM (active).
Turning to `CC1(C)CC[C@]2(C(=O)O[C@@H]3O[C@H](CO)[C@@H](O)[C@H](O)[C@H]3O)CC[C@]3(C)C(=CCC4[C@@]5(C)CC[C@H](O[C@@H]6O[C@H](C(=O)O)[C@@H](O[C@@H]7O[C@H](CO)[C@@H](O)[C@H](O)[C@H]7O)[C@H](O)[C@H]6O)C(C)(C)C5CC[C@]43C)C2C1` (stereo not given in full), the viability (% of control) is 78.7% [at 9.25 µM].
For the molecule `CC[C@H](C=C[C@@H](C)[C@H]1CC[C@H]2[C@@H]3CC=C4C[C@@H](O)CC[C@]4(C)[C@@H]3CC[C@]12C)C(C)C`, the Potency entry is “inactive”.
In the case of `CCN1CCN(c2cc3c(cc2F)c(=O)c(C(=O)O)cn3C2CC2)CC1`, the Potency entry is “inactive”.
Take `CCN(CC)CCc1nc(-c2ccccc2)no1`: the Potency entry is “inactive”.
For the molecule `CC1=CC(=O)CC(C)(C)C1CCC(C)O[C@@H]1O[C@H](CO[C@@H]2OC[C@@H](O)[C@H](O)[C@H]2O)[C@@H](O)[C@H](O)[C@H]1O` (stereo not given in full), the Potency result is “inactive”.
`C/C=C(/C)C(=O)OC1C(OC(C)=O)C23C(O)OC4(CCC5C6(C)CCC(OC7OC(C(=O)O)C(O)C(OC8OC(CO)C(O)C(O)C8OC8OC(C)C(O)C(O)C8OC8OCC(O)C(O)C8O)C7OC7OC(CO)C(O)C(O)C7O)C(C)(C)C6CCC5(C)C4(C)CC2OC(C)=O)C3CC1(C)C` (stereo not given): the viability (% of control) is 43.2% [at 9.25 µM].
Regarding `Nc1nc(-c2nn(Cc3ccccc3F)c3ncccc23)nc(N)c1N1CCOCC1`, the Potency entry is “inactive”.
Consider `CC(=O)O[C@H]1C[C@@H](O)C(C)(C)C2C[C@@H](OC(C)=O)[C@@]3(C)C4=CCC(C(CO)CC(O)C5OC5(C)C)[C@]4(C)CCC3[C@]21C` (stereo not given in full), for which the Potency result was “inactive”.
`N[C@@H](CCNCc1ccc(Cl)cc1)C(=O)N1CCCCC1`: the Potency result was “inactive”.
On to `C=C1[C@H](OC(C)=O)[C@H]2[C@@H](OC(=O)c3ccccc3)[C@@H](C)C[C@]2(O)[C@@H](OC(C)=O)[C@H](C)/C=C/C(C)(C)C(=O)[C@H](OC(C)=O)[C@H]1OC(C)=O`, for which the Potency entry is “inactive”.
On to `CC1(C)CCC[C@@]2(C)[C@H]1[C@H](O)C=C(CO)[C@]2(O)CO`, for which the Potency result was “inactive”.
Regarding `CN(C)CC[C@@H](c1ccc(Cl)cc1)c1ccccn1`, the Potency entry is “inactive”.
On the same count and under the same terms, for `C=C1C(=O)O[C@@H]2[C@H]3O[C@]3(C)CC/C=C(\C)CC[C@@H]12` the value was 2350 nM (active); for `C[C@@H]1C[C@@H]2O[C@H]2/C=C\C=C\C(=O)Cc2c(Cl)c(O)cc(O)c2C(=O)O1`, 40.4 nM (active).
On to `COc1c(CCC(=O)O)cccc1O[C@@H]1O[C@H](CO)[C@@H](O)[C@H](O)[C@H]1O`, for which the Potency result was “inactive”.
Turning to `COC1CC(O[C@H]2CC[C@@]3(C)C(=CC[C@]4(O)C3[C@H](OC(C)=O)[C@@H](OC(=O)c3ccccc3)[C@]3(C)[C@@H](C(C)=O)CC[C@@]34O)C2)OC(C)C1OC1CC(OC)C(OC2CC(OC)C(OC3OC(C)C(OC4OC(CO)C(O)C(O)C4O)C(OC)C3O)C(C)O2)C(C)O1` (stereo not given in full), the viability (% of control) was 74.5% [at 9.25 µM].
For `COc1ccc(CC2NCCc3c2[nH]c2ccc(C)cc32)cc1OC` (stereo not given), the Potency was 9200 nM (active).
In the case of `N[C@@H](CSSC[C@H](N)C(=O)O)C(=O)O`, the viability (% of control) is 68.4% [at 0.588 µM].
Regarding `CN(C)CCN(Cc1ccc(-c2ccc(CNCCc3ccccc3)cc2)cc1)C(=O)CCC1CCCC1`, the Potency was 1030 nM (active).
As for `O=C1[C@H](O[C@@H]2O[C@H](CO)[C@@H](O)[C@H](O)[C@H]2O)Oc2ccccc2N1O`, the Potency result is “inactive”.
Regarding `CC1CCC2(OC1)OC1CC3C4CCC5C[C@@H](O[C@@H]6O[C@H](CO[C@@H]7OC[C@@H](O)[C@H](O)[C@H]7O)[C@H](O)[C@H](O)[C@H]6O)CC[C@]5(C)C4CC[C@]3(C)C1C2C` (stereo not given in full), the Potency entry was “inactive”.
Turning to `C=C1CC[C@@H]2[C@](C)(CO)[C@H](O)CC[C@@]2(C)[C@@H]1C/C=C1/C(=O)OCC1O` (stereo not given in full), the Potency is 2910 nM (active).
In the case of `C=C1CC[C@H]2[C@@](C)(CCC(OC3OC(CO)C(O)C(O)C3O)[C@@]2(C)CO)C1C(=O)CC1=CCOC1=O` (stereo not given in full), the Potency result is “inactive”.
Regarding `NC(=O)c1cccc2c(NC(CN3CCC3)c3ccc(Cl)c(C(F)(F)F)c3)ncnc12` (stereo not given), the Potency was 1480 nM (active).
Consider `COC(=O)[C@H]1[C@@H](O)[C@@]2(O)c3c(OC)cc(O[C@@H]4O[C@@H]([C@@H](O)CO)CO[C@H]4OC)cc3O[C@@]2(c2ccc(OC)cc2)[C@@H]1c1ccccc1`, for which the Potency is 2350 nM (active).
On to `CN(CCOc1ccc(NS(C)(=O)=O)cc1)CCc1ccc(NS(C)(=O)=O)cc1`, for which the Potency result is “inactive”.
Take `Cc1c(CN2CCC(Nc3ncnc4sc(CC(F)(F)F)cc34)CC2)ccc2c1cc(C#N)n2Cc1cn[nH]c1`: the Potency was 525 nM (active).
Take `O=C(CCl)Nc1cccc(NC2=NS(=O)(=O)c3ccccc32)c1`: the Potency is 2630 nM (active).
For `COc1ccc(S(=O)(=O)N[C@@H](CNc2nc(C)nc(N3CCC(c4ccc5c(n4)NCCC5)CC3)c2C)C(=O)O)cc1`, the Potency result is “inactive”.
In the case of `O=C(O)Cc1cccc(-c2cc(CCCCCCc3ccc(O[C@H]4O[C@H](CO)[C@@H](O)[C@H](O)[C@@H]4O)c(-c4cccc(CC(=O)O)c4)c3)ccc2O[C@H]2O[C@H](CO)[C@@H](O)[C@H](O)[C@@H]2O)c1`, the viability (% of control) was 99.5% [at 0.588 µM].
Regarding `O=C1NC(=O)[C@@]2(CCOc3ccc(F)cc32)N1`, the Potency entry was “inactive”.
As for `COc1cc(Nc2nc3c(s2)CCCC3c2ccc(F)cc2)ccc1-n1cnc(C)c1` (stereo not given), the Potency is 3660 nM (active).
`O=C(CCCCC1CCCCC1)N1CCC(c2cnc[nH]2)CC1`: the Potency was 13000 nM (active).
In the case of `C[C@@H]1O[C@@H](O[C@@H]2[C@@H](O)[C@H](O[C@H]3CC[C@@]4(C)C(CC[C@]5(C)C4CC=C4[C@@H]6CC(C)(C)CC[C@]6(C(=O)O[C@@H]6O[C@H](CO)[C@@H](O)[C@H](O)[C@H]6O)CC[C@]45C)C3(C)C)O[C@H](C(=O)O)[C@H]2O)[C@H](O)[C@H](O)[C@H]1O` (stereo not given in full), the viability (% of control) was 80.6% [at 9.25 µM].
In the case of `O=C(Nc1ncc(SCCN2CCCC2)s1)C1(c2ccc(S(=O)(=O)C3CC3)cc2)CC1C1CCCCC1` (stereo not given), the Potency was 8200 nM (active).
For `Fc1ccccc1CNCc1ccc(-c2ccnc3[nH]ccc23)cc1`, the Potency was 5170 nM (active).
